According to PubChem BioAssay (NCI):
This is part of a sample that, as a whole, favours compounds with a hit. Of some 83,000 tested, about 20% had one in any assay.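 Step 1: grow cells in 96-well plates. Step 2: add test compound at a single concentration. Step 3: incubate 48 h. Step 4: record percent growth.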 A number with no mark means an inactive call. Active and inactive are the calls of the source. How the source made its calls: active means growth percent below 10; inactive means the rest.

Experiments:
Experiment in all cases: NCI-60 one-dose screen, 48 h (100 = growth as untreated, 0 = no growth, -100 = all killed)
Conditions in all cases: 10 µM
[1] = test system: NCI-H23 lung
[2] = test system: NCI-H226 lung
[3] = test system: NCI-H322M lung
[4] = test system: HOP-62 NSCLC
[5] = test system: NCI-H460 lung
[6] = test system: HOP-92 NSCLC
[7] = test system: NCI-H522 lung
[8] = test system: A549/ATCC NSCLC
[9] = test system: 786-0 renal
[10] = test system: COLO 205 colon
[11] = test system: DU-145 prostate
[12] = test system: K-562 leukemia
[13] = test system: MALME-3M melanoma
[14] = test system: MDA-MB-231 breast
[15] = test system: RXF 393 renal
[16] = test system: SF-268 CNS
[17] = test system: SF-295 CNS
[18] = test system: SF-539 CNS
[19] = test system: UACC-257 melanoma
[20] = test system: M14 melanoma

SMILES | growth [1] | growth [2] | growth [3] | growth [4] | growth [5] | growth [6] | growth [7] | growth [8] | growth [9] | growth [10] | growth [11] | growth [12] | growth [13] | growth [14] | growth [15] | growth [16] | growth [17] | growth [18] | growth [19] | growth [20]
CCCC(C)c1ccc(OCCCCCCN2CCNCC2)cc1 (centres undefined) | 61.6% | 89.3% | 58.3% | 66.6% | 6.72% (active) | 25.1% | 3.3% (active) | 39.7% | -21.1% (active) | -68.3% (active) | 38.4% | -34.1% (active) | 37% | -0.569% (active) | -13.3% (active) | 70.4% | -6.71% (active) | 56.1% | 79% | 57.5%
COc1ccc2oc(=O)cc(C3c4ccc([nH]4)C(c4cc(=O)oc5ccc(OC)cc45)c4ccc([nH]4)C(c4cc(=O)oc5ccc(OC)cc45)c4ccc([nH]4)C(c4cc(=O)oc5ccc(OC)cc45)c4ccc3[nH]4)c2c1 (centres undefined) | -12.4% (active) | 15.8% | 27.9% | 17.6% | 6.39% (active) | 41.8% | -71.9% (active) | 41.1% | -24% (active) | -76.7% (active) | -19.3% (active) | -20.5% (active) | 2.83% (active) | -16.5% (active) | -77.3% (active) | 20.4% | 9.08% (active) | -26.9% (active) | 33.7% | –
Clc1cc(Cl)c(OCCCCCCN2CCNCC2)c(Cl)c1 | 53.9% | 94% | 78.3% | 77.6% | -39.8% (active) | -0.831% (active) | 55.1% | 53.8% | 23.1% | -71.3% (active) | 67.1% | -43.6% (active) | 50.1% | -8.55% (active) | 24.1% | 55.3% | -37.8% (active) | 49% | -1.75% (active) | –
COc1cc(-c2nc3cc(Cl)c(Cl)cc3[nH]2)ccc1OCC(=O)NN | 92.8% | 90.5% | 79.1% | 72% | 84.8% | 94% | 67.5% | 71% | 96.1% | 108% | 75.5% | 31.9% | 95.3% | 57.8% | 131% | 77.6% | 71.5% | 80.5% | 96.9% | –
CCN(CC)CCn1c(=N)n(CC(O)c2ccc(Cl)c(Cl)c2)c2ccccc21 (centres undefined) | 91.2% | 92.2% | 99.5% | 85.3% | 104% | 58.1% | 45% | 89.6% | 79.9% | 18.5% | 97% | -0.392% (active) | -35.6% (active) | 45.1% | 76.3% | 87.2% | 103% | 42.4% | -59.8% (active) | –
CCCCCCN=C(N)CCCCCCCCCCC(N)=NCCCCCC | 27.8% | 51.6% | 62.4% | 18.5% | 13.4% | 8.01% (active) | 23.9% | 33.7% | 37% | -9.55% (active) | 58.5% | 13.5% | 44.9% | 32.1% | 35.8% | 28.8% | 41% | 29.3% | 79.8% | –
CCCCCc1cc[n+](CC(=O)c2ccc(Cl)cc2)cc1 | 81.5% | 90.8% | 85.3% | 92.7% | 98.5% | 78% | 72.1% | 91.3% | 76.2% | 80.5% | 95.2% | 90.7% | 89.8% | 76.6% | 95.6% | 84.7% | 94% | 93.9% | 97.5% | –
O=[N+]([O-])c1ccc(Br)o1 | 94.4% | 93.1% | 103% | 100% | 113% | 102% | 84.4% | 104% | 99.2% | 105% | 101% | 106% | 104% | 107% | 106% | 95.9% | 98.8% | 98.6% | 110% | –
COc1ccc(CSc2nc3cc(OC)c(OC)cc3c(=O)n2-c2ccc(OC)cc2OC)cc1 | 78.3% | 78.4% | 80.6% | 101% | 90.6% | 75.5% | 68.6% | 80.8% | 95.7% | 101% | 97.7% | 87.1% | 82.6% | 75.4% | 75.5% | 86.4% | 89.6% | 96.8% | 93.4% | –
COc1ccc(-c2[nH]ncc2/C=C/c2cc(C(F)(F)F)[nH]c(=O)n2)cc1 | 99.4% | 96.9% | 98.1% | 96% | 110% | 59.3% | 75.7% | 104% | 89.8% | 113% | 108% | 86.7% | 76.1% | 103% | 125% | 97.5% | 94.7% | 86.7% | 98.3% | 98.7%
COc1ccc2nc(C)cc(Nc3ccc(Cl)cc3)c2c1 | 104% | 99.9% | 95.1% | 104% | 91.8% | 156% | 105% | 92.2% | 109% | 107% | 102% | 97.9% | 114% | 115% | 118% | 103% | 108% | 104% | 99.4% | 100%
Nc1ncc(-c2ccc(C(F)(F)F)cc2)c(NC2CCCCCC2)n1 | 11.9% | 39.6% | 66.7% | 57.7% | 44.9% | -12.1% (active) | -6.45% (active) | 18.6% | 51.3% | 38.5% | 64.2% | 16.2% | -21.4% (active) | 65.1% | 50.3% | 56.1% | -20.9% (active) | 65.2% | -13.5% (active) | 27.8%
COC(=O)[C@]12CC[C@@H](C)[C@H](C)[C@@H]1C1=CC[C@@H]3[C@@]4(C)CC(=O)[C@H](O)[C@@]5(C)COC(=C45)C[C@@]3(C)[C@]1(C)CC2 | -66.5% (active) | -74.7% (active) | -73.4% (active) | -74.7% (active) | -51.8% (active) | -83.2% (active) | -76.3% (active) | -60.4% (active) | -76.5% (active) | -80.6% (active) | -85.7% (active) | -24.9% (active) | -75.7% (active) | -72.5% (active) | -87.6% (active) | -67.2% (active) | -77.8% (active) | -52.1% (active) | -75.1% (active) | -66.3% (active)
Cc1ccc(S(=O)(=O)Nc2cccc3[nH]c(C(F)(F)F)nc23)cc1 | 39.5% | 68.4% | 36.4% | 36.4% | 7.86% (active) | -3.66% (active) | -6.23% (active) | 24% | 47.7% | -21.6% (active) | 19% | 11.6% | 12.7% | 31.4% | 3.7% (active) | 60% | 0.543% (active) | -11.9% (active) | 43.1% | –
COC(=O)[C@]12CC[C@@H](C)[C@H](C)[C@@H]1C1=CC[C@@H]3[C@@]4(C)C[C@@H](O)[C@H](O)[C@@](C)(CO)[C@@H]4[C@H](O)C[C@@]3(C)[C@]1(C)CC2 | -50% (active) | -42.8% (active) | -29% (active) | -59.5% (active) | -72.5% (active) | -56% (active) | -78.9% (active) | -62.3% (active) | -65.1% (active) | -87.5% (active) | -82.5% (active) | -31.7% (active) | -55.9% (active) | -66.3% (active) | -81.6% (active) | -31% (active) | -78.5% (active) | -58.4% (active) | -85.1% (active) | –
CCCCCCCCCCCC(c1ccccc1)N(C)C (centres undefined) | 102% | 97.2% | 103% | 119% | 105% | 74.2% | 103% | 97.5% | 104% | 101% | 104% | 78.9% | 107% | 76.7% | 92.5% | 111% | 97.9% | 103% | 103% | –
